Bioassay records as filed in PubChem.
MRP1 act: activates MRP-1; H69AR cells + doxorubicin, viability rescue, CellTiter-Glo; AID 799; viability increase, % at 10 µM; 140,000 tested, 0.61% active;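 active = viability gain under doxorubicin at or above a set limit, the compound median plus 3 SD, cut at about 4.7% in these data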;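 also: MRP-1 overexpressing cells given doxorubicin 25 µM after compound pretreatment; 18-22 h compound pretreatment then 72 h with doxorubicin before readout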
cytoskel mod: alters cytoskeleton assembly in HUVEC cells; HUVEC TNFa F-actin phalloidin imaging, high content; inhibition, % at 2 µM; 91,000 tested, 0.18% active;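 active = inhibition above the batch mean plus 3 SD and confirmed as a hit by visual image inspection, cut at about 30% in these data, passing the limit was not always enough; inconclusive = above the inhibition threshold but rejected on visual inspection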
MRP resist rev: MRP-mediated drug resistance reversal; H69AR cells + 2 uM doxorubicin, CellTiter-Glo, 72 h; differential viability (reversal), % at 10 µM; 85,000 tested, 0.04% active; AID 602;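 active = viability drop by adding the cancer drug above about 55%, with treated viability meeting a 40% cutoff, limit read from the data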;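 also: larger differential means the compound sensitizes cells more to doxorubicin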
VCAM1 TNFa inh: reduces TNF alpha induced VCAM1 expression in HUVEC | HUVEC TNFa-induced VCAM-1 immunofluorescence, high-content imaging | inhibition, % at 2 µM | 95,000 tested, 0.48% active;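 active = inhibition above the batch mean plus 3 SD, with images confirmed as a hit by eye, cut at about 37% in these data; inconclusive = inhibition above that limit but hit not confirmed in images; inactive = inhibition not above that limit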
E-sel TNF inh: TNF alpha driven E-selectin expression inhibition | HUVEC TNFa-induced E-selectin immunofluorescence, high content | inhibition, % at 2 µM | 120,000 tested, 0.71% active;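 active = inhibition above the batch mean plus 3 SD, and confirmed as a hit on visual image review, cut at about 43% in these data; inconclusive = passes the inhibition cutoff but fails visual image review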
Large screens that a line does not name were inactive. An excerpt weighted towards active compounds, which were near 1.5% of everything screened.

Nc1nnc(CCN2CCCCC2)s1	none
O=C1C(=O)c2cccc3cccc1c23	none (no result: cytoskel mod, MRP resist rev, VCAM1 TNFa inh)
CC1CCC/C=C/C2CC(O)CC2C(O)/C=C/C(=O)O1 (configuration not stated)	VCAM1 TNFa inh 94, E-sel TNF inh 98
Cc1ccc2nc3c(cc2c1)CC1(C(=O)N(C)C(=O)N(C)C1=O)C1CCCCN31 (configuration not stated)	MRP1 act 5.8
CN(C)C(=O)Oc1c(Cl)cc(Cl)c2cccnc12	E-sel TNF inh 74 (no result: MRP1 act, cytoskel mod, MRP resist rev, VCAM1 TNFa inh)
Cc1cc(C)c(S(=O)(=O)NCC2CCC(C(=O)N3CCC4(CC3)OCCO4)CC2)c(C)c1 (configuration not stated)	none
CCOC(=O)C1=C(C)OC(N)=C(C#N)C12C(=O)N(C)c1ccccc12 (configuration not stated)	none
O=C(c1ccc2c(c1)ncn2C1CCCCC1)N1CCC2(CC1)OCCO2	VCAM1 TNFa inh 92 (no result: E-sel TNF inh)
O=C1OCCC1NC1=NCCC1 (configuration not stated)	none
Cn1c(O)c(C(=N)COc2cccc(Cl)c2)c(=O)n(C)c1=O	E-sel TNF inh 65 (no result: MRP resist rev)
N[C@@H](Cc1c[nH]c2ccccc12)c1nnc(SCc2ccccc2F)o1	none
Cc1ccc(OCC(=O)N2CCN(C3CCC(c4ccccc4)CC3)CC2)cc1 (configuration not stated)	none (no result: MRP1 act, cytoskel mod, MRP resist rev, VCAM1 TNFa inh)
CCN(CC)CCOC(=O)c1ccc(N=Cc2c(O)[nH]c(=O)[nH]c2=O)cc1	E-sel TNF inh 51 (no result: MRP resist rev)
Clc1ccccc1CNC1CN2CCC1CC2 (configuration not stated)	none (no result: cytoskel mod, MRP resist rev, VCAM1 TNFa inh, E-sel TNF inh)
CC(C)(C)c1nc(NCc2ccc3c(c2)OCO3)c2nnn(Cc3ccccc3Cl)c2n1	none
CSc1ccc(CNC2CN3CCC2CC3)cc1 (configuration not stated)	VCAM1 TNFa inh 93 (no result: MRP resist rev)
CC(=NCCCO)c1c(O)n(Cc2ccccc2)c(=O)[nH]c1=O	VCAM1 TNFa inh 94
COc1ccc(OCC(=O)N2CCN(Cc3nc4cc([N+](=O)[O-])ccc4n3C)CC2)cc1	none (no result: cytoskel mod, MRP resist rev, VCAM1 TNFa inh, E-sel TNF inh)
COC(=O)C1CN(C#N)N(c2ccc(Cl)cc2)C12c1ccccc1-c1ccccc12 (configuration not stated)	cytoskel mod inconclusive, E-sel TNF inh 63 (no result: VCAM1 TNFa inh)
O=C(Nc1cccnc1)c1c(O)c2c(n(Cc3ccccc3)c1=O)CCCC2	none (no result: E-sel TNF inh)
NC(=O)CN1CC(c2ccccc2)CC1=O (configuration not stated)	none
CN1CCN(c2c[nH]c(=O)[nH]c2=O)CC1	none
CN(C(=O)Oc1ccc(C(=O)c2ccc(Cl)cc2)cc1)c1ccccc1	none (no result: cytoskel mod, MRP resist rev, VCAM1 TNFa inh)
COc1ccc(Oc2cc(NC(=O)c3nn(C)cc3[N+](=O)[O-])cc([N+](=O)[O-])c2)cc1	VCAM1 TNFa inh 90, E-sel TNF inh 90 (no result: MRP resist rev)
CN1/C(=C\C=C\C2=[N+](C)c3ccc4ccccc4c3C2(C)C)C(C)(C)c2ccccc21	VCAM1 TNFa inh 84
O=C1C(=O)c2ccccc2-c2ccccc21	VCAM1 TNFa inh 84 (no result: MRP resist rev)
COc1ccc2c(c1OC)C(=O)OC2c1c(O)n(Cc2ccc(F)cc2)c(=O)[nH]c1=O (configuration not stated)	none (no result: cytoskel mod, VCAM1 TNFa inh)
O=C(Nc1ccc(F)cc1)c1c(O)c2c(n(Cc3ccccc3)c1=O)CCCC2	MRP1 act 9.0 (no result: cytoskel mod, MRP resist rev, VCAM1 TNFa inh)
CC(=O)Nc1ccc(OCCF)cc1	E-sel TNF inh 100 (no result: MRP1 act, cytoskel mod, MRP resist rev, VCAM1 TNFa inh)
O=C1CC(N2CCC(n3c(=O)[nH]c4ccccc43)CC2)C(=O)N1c1ccc(F)cc1 (configuration not stated)	MRP1 act 6.2
O=C(COc1ccc(Br)cc1)N1CCN(C2CCCC2)CC1	MRP1 act 7.6
C=CCOC(=O)C1=C(C)OC(N)=C(C#N)C12C(=O)N(CN1CCOCC1)c1ccccc12 (configuration not stated)	VCAM1 TNFa inh 88 (no result: E-sel TNF inh)
CN(C)C(=O)Oc1ccc(OC(=O)c2ccccc2)cc1	MRP1 act 8.2
CCn1ncc(/C=C2/CC3C4CC=C5CC(O)CCC5(C)C4CCC3(C)C2=O)c1C (configuration not stated)	none (no result: MRP1 act)
CN=C(SCc1ccccc1)c1c(O)n(C)c(=O)n(C)c1=O	none (no result: MRP1 act, E-sel TNF inh)
CCOC(=O)c1ccc(N=Cc2c(O)n(-c3ccccc3F)c(=S)[nH]c2=O)cc1	none (no result: cytoskel mod, MRP resist rev, VCAM1 TNFa inh)
